Most compounds without a hit are left out; they make up all but 2.7% or so of the library.
IP6K1 inh: blocks human inositol hexakisphosphate kinase 1; Q92551; IP6K1 kinase, ADP-Glo luminescence, 2 h; active compounds read low; activity change, % (series mostly up to about 58 µM); hit rate 0.81% among 140,000; AID 1645851; in the data active = activity change below about -25%
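ADP-Glo luminescence measures ADP made by human IP6K1 during a 2 h RT reaction with ATP/IP6 (mix at 1.3 mM/130 uM); top library doses 57.5 and 19.1 uM final.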
KDM5B inh: inhibitors of human KDM5B histone demethylase; KDM5B demethylase, FDH-coupled NADH fluorescence (FDH is formaldehyde dehydrogenase); Potency, µM (highest dose often 57.7 µM), actives largely listed as inhibitors; hit rate 2.6% among 220,000; active = well fitted inhibition curve with a large enough effect; inconclusive = small, poorly fitted or top-dose-only effect; inactive = no such curve, though single readings can be large or run the other way; also: nearly all actives have a fitted effect of over 70% in size
Target sequence (Q9UGL1 whole entry, looked up): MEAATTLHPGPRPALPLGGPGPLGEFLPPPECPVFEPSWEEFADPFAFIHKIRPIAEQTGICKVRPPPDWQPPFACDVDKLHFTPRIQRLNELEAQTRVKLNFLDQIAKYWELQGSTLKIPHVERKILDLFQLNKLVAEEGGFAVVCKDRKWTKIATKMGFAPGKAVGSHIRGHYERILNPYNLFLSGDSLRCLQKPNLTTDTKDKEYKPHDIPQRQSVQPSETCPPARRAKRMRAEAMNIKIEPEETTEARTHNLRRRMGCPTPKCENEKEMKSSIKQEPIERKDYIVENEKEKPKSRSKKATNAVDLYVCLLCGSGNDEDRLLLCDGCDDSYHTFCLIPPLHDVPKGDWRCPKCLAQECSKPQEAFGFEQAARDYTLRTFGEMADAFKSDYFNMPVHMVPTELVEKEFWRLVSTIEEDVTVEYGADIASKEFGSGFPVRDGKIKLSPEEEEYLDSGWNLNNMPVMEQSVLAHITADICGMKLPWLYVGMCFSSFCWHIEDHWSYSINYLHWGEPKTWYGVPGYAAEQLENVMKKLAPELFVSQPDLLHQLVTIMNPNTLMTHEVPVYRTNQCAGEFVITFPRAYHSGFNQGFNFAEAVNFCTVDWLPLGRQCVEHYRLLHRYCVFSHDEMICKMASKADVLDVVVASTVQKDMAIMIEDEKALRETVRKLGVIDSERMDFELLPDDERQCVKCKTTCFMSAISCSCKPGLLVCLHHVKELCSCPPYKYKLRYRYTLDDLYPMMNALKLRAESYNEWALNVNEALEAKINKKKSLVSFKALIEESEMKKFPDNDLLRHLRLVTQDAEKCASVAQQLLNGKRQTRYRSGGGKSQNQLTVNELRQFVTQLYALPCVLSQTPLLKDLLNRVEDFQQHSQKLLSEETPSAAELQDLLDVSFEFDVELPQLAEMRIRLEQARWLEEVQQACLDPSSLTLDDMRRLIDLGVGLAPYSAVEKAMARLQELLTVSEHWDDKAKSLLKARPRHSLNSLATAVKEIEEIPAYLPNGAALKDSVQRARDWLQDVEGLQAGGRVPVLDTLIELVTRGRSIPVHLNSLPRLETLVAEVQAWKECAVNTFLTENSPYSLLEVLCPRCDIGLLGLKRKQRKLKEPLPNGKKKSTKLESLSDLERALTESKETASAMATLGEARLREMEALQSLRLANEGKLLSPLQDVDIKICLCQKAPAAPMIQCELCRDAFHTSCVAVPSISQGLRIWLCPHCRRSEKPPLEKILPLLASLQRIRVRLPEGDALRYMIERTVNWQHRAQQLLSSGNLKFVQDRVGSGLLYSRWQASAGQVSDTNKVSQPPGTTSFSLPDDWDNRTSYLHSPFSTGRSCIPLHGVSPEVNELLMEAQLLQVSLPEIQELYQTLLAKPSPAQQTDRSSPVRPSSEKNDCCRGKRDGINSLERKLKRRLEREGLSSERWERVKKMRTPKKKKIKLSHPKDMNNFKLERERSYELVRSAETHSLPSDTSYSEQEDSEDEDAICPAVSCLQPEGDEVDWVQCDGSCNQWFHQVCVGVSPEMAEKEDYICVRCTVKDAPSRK
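qHTS format, multiple compound concentrations. Buffer 50 mM HEPES pH 7.5/0.01% Tween-20; 200 nM KDM5BΔAP final; 10 min compound preincubation; substrate-mix levels 12.5 µM peptide, 25 µM α-KG, 0.25 mM NAD⁺; 30 min RT; ΔRFU.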
Hits are given with their value; n = inactive; u = inconclusive; x = no result shown; ! = a repeat was not active.

SMILES	IP6K1 inh	KDM5B inh
COc1ccc(OCC2(C)COc3ccc(C(=O)N4CCN(C)C(=O)C4)cc3N2)cc1 (stereo unspecified)	n	n
Cc1ccc2c(=O)cc(C(=O)Nc3nc4ccc(C)cc4s3)oc2c1	x	n
COc1ccc(-c2cc3nc4c(c(=O)n3[nH]2)CN(C(=O)CCc2ccccc2)CC4)cc1	n	5.62µM
Cc1noc(-c2cccn3c(CNC(=O)c4cccc(N(C)C)c4)nnc23)n1	n	u
C=CC(C)(O)CC/C=C(\C)COC1O[C@H](CO)[C@@H](O)[C@H](O)[C@H]1O (stereo partly specified)	-34	x
Cc1ccccc1CN1Cc2nc(-c3ccc4c(c3)OCO4)ccc2OCC1=O	n	35.5µM
CCCN(Cc1ccncc1)C(=O)c1cnc(-c2ccccn2)[nH]c1=O	n	10µM
O=C(c1ccc(-c2ccc(N3CCSCC3)nc2)cc1)N1CCCCC1	n	28µM
CN1CCN(C(=O)c2cc(-c3ccc(F)cc3)nc3c2cnn3C)CC1	n	x
COCCN1C(=O)c2ccccc2C(C(=O)NCc2ccccc2OC)C12CCCC2 (stereo unspecified)	n	17.8µM
O=C(Nc1ccc2c(c1)OCO2)c1cnn2c(C(F)(F)F)cc(-c3ccc(F)cc3)nc12	x	n
COCC(=O)N1C[C@H](NC(=O)c2nc3ccccc3n(C)c2=O)[C@@H](C2CC2)C1	n	22µM
C=CC(C)(O)CC/C=C(\C)C(=O)O[C@@H]1[C@@H](O)[C@H](OC(C)(C=C)CC/C=C(\C)C(=O)O[C@@H]2O[C@H](CO)[C@@H](O)[C@H](O)[C@H]2O)O[C@H](CO)[C@H]1OC(=O)/C(C)=C/CCC(C)(O)C=C (stereo partly specified)	n	x
Cc1noc2c(NCc3ccncc3)cc(-c3cccc(C(F)(F)F)c3)nc12	n	u
Cc1occc1C(=O)NC(C)c1cccc(Br)c1 (stereo unspecified)	x	n
O=C(NC12CC3CC(CC(C3)C1)C2)c1cccc(I)c1	x	n
COc1ccc(Cn2c(=O)c(C(=O)NCc3ccc(F)cc3)nc3cccnc32)cc1	n	x
O=C(N1CCCC1)C1(CCO)CCN(c2ncccn2)C1 (stereo unspecified)	n	28µM
O=C1NCCCCCN(Cc2ccc(F)cc2F)[C@H]2CCC[C@@H]12	n	u
Cc1noc2c(-c3cccnc3NCCCn3ccnc3)cc(-c3ccccc3)nc12	n	35µM
Cc1ccc(-c2cccc(CN3CCCC3C(=O)NCc3ccccc3Cl)c2)cc1Cl (stereo unspecified)	n	x
COc1ccc(CNC(=O)c2cc3c(N4CCSCC4)nc(C)cn3n2)cc1	n	u
COc1ccccc1CNC(=O)C1CCCN1Cc1cccc(-c2ccc(C)c(Cl)c2)c1 (stereo unspecified)	n	x
CCOC(=O)[C@@H]1CN(C(=O)OCC(C)C)[C@H]2c3ccccc3O[C@@H]12	n	x
CC(=O)NCc1nnc2n1C(C(=O)NCC1CCCCC1)CC2 (stereo unspecified)	n	x
SMILES	IP6K1 inh	KDM5B inh
c1cc2nc(C3CCN(C4CCCCC4)C3)[nH]c2cn1 (stereo unspecified)	n	40µM!
Cc1noc(C)c1S(=O)(=O)Nc1c(NC2CCCC2)c2ccccc2oc1=O	x	n
O=C(CCCc1ccccc1)Nc1ccc(OC2CCNCC2)nc1	n	17.8µM
CCc1cc(NCC(c2ccc(C)o2)N2CCOCC2)n2nccc2n1 (stereo unspecified)	n	32µM
CC(C)n1nc(C(=O)Nc2nc3c(s2)CN(C)CC3)c2ccccc2c1=O	x	n
CC(C)c1cccc(NC(=O)c2cc3n(n2)CC(c2ccc4c(c2)OCO4)OC3)c1 (stereo unspecified)	n	u
COc1ccc(/C=C2\Oc3cc(OS(=O)(=O)c4ccc(C)cc4)ccc3C2=O)c(OC)c1	x	n
CC(C)(C)c1ccc(Oc2ccc(NC(=O)CCC(=O)O)cc2)cc1	x	n
Cc1ccc(C(=O)NC2C3CC4CC(C3)CC2C4)c(Cl)c1 (stereo unspecified)	x	n
CCC(C)NC(=O)c1cc2sc3ccccc3c2s1 (stereo unspecified)	x	n
CC1(COc2ccccc2)COc2ccc(C(=O)Nc3ccc4[nH]ccc4c3)cc2N1 (stereo unspecified)	n	u
COc1cccc(-c2nc(CS(=O)(=O)CC(=O)Nc3cccc(C(F)(F)F)c3)c(C)o2)c1	x	n
Cn1c(=O)c2c(ncn2CC(=O)Nc2ccccc2Cc2ccccc2)n(C)c1=O	x	n
c1ccc(CCc2nc3nccc(-c4ccccn4)n3n2)cc1	n	u
Cc1noc(-c2ccn3c(CNC(=O)c4ccc(N(C)C)cc4)nnc3c2)n1	n	u
Cc1ccc2c(c1)N(C(=O)N1CCC(C(=O)NCCc3ccccc3)CC1)CC(C)O2 (stereo unspecified)	n	n
Cc1ccc(C(=O)N2CCC3(CC2)N=C(c2ccc(Br)cc2)NO3)cc1	n	n
CN(C)c1cccc(C(=O)NCCC2CCN(C(=O)Nc3cc(F)cc(F)c3)CC2)c1	n	31.6µM
Cc1ccc2nc(C3CCN(Cc4ccc(-c5cccs5)cc4)CC3)[nH]c(=O)c2c1	n	28.2µM
CNC(=O)Nc1cccn2nc(-c3ccccc3)nc12	n	25µM
FC(F)(F)c1ccc(SCc2nc3ccccc3s2)nc1	x	n
O=C(Nc1ccc2ncnc(N3CCCCC3)c2c1)c1cncc(Br)c1	n	28µM
Cn1ncc2c(C(=O)N3CCOCC3)cc(C(C)(C)C)nc21	n	n
COCCN1CCC2(C1)CN(C)c1ccc(C(=O)Nc3ccc(F)cc3)cc12 (stereo unspecified)	n	u
COc1ccc(-c2nc(C)nc3c2CCN(Cc2ccnn2C)CC3)cc1	n	20µM
SMILES	IP6K1 inh	KDM5B inh
O=C(Cn1ccn2nc(-c3ccccc3)c(CO)c2c1=O)Nc1ccc(Br)cc1	n	u
CN(C)C(=O)c1cnn2ncccc12	n	32µM
Cc1nn(-c2ccccc2)c2c1C(C(C)C)N(C1CCN(C(=O)c3ccc(F)cc3)C1)C2=O (stereo unspecified)	n	x
CS(=O)(=O)Nc1ccc(-c2csc(N3CCCCC3)n2)cc1	x	n
O=C(N/N=C/c1cccs1)c1cccc2ccccc12	x	n
O=C(Cn1ccn2nc(-c3ccccc3)c(CO)c2c1=O)Nc1ccc(Cl)cc1	n	28.2µM
COc1ccc(-c2cn3c(n2)CO[C@@H](CNS(C)(=O)=O)C3)cc1	n	u
c1coc(-c2nc3nccc(-c4ccc5c(c4)OCCCO5)n3n2)c1	n	28µM
COc1ccccc1/C=N/NC(=O)CCC(=O)Nc1cccc(Cl)c1C	x	n
O=C(NCc1cccc(F)c1)C1CCCN(Cc2cccc(-c3cccs3)c2)C1 (stereo unspecified)	n	x
CC(=O)Oc1c(-c2ccc(NC(=O)C3CC3)cc2)c(-c2ccc3c(c2)OCO3)nn1-c1cccc(C)c1	n	35µM
COc1cccc(NC(=O)c2nn(CC(C)C)c(=O)c3ccccc23)c1	x	n
O=C(c1ccc(Cl)nc1)N1CCn2c(nn(-c3ccncc3)c2=O)C1	n	n
CCCc1noc(-c2ccn3c(CNC(=O)c4cccnc4)nnc3c2)n1	n	28µM
Cn1c(SCC(=O)N2CCCc3ccccc32)ncc(C(=O)Nc2ccccc2)c1=O	n	n
Cn1ncc2c(C(=O)N3CCC(Cc4ccccc4)CC3)cc(-c3ccc(C(F)(F)F)cc3)nc21	n	x
CC1CCc2nc3ccccc3c(C(=O)Nc3ccc(Br)cc3F)c2C1 (stereo unspecified)	x	n

Source: PubChem
